Values joined by “and” are separate entries in the source; they are usually repeats but may differ in a detail not shown here. Equal entries are not always repeated. Records with an inconclusive call do not appear. Where a call stands in place of a potency, no number is given. The source holds several records for some structures; these can differ, active in one and inactive in another. Active and inactive are the calls of the source. The call rests on the fitted dose curve; in most records, active means well fitted curve in the direction sought with a large enough effect in the repeat runs; inconclusive means weak or mixed curves; inactive means no such curve, though single readings can be large; an effect the other way counts as inactive or inconclusive.
Tests used:
[1] = qHTS RealTime-Glo MT Cell Viability Assay in HEK293 cells - 16 hour (AID 1224872); further: nearly all actives have a fitted effect of over 50% in size; further: potency means the concentration at half of the fitted maximal effect
Procedure, shortened: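 Assay medium contained NanoLuc luciferase plus cell-permeant prosubstrate, added with HEK293 cells at 600 cells/well. After 5 h at 37 C/5% CO2 compounds were added; plates stayed at 37 C for 40 h with serial luminescence reads.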

[2] = qHTS RealTime-Glo MT Cell Viability Assay in HepG2 cells - 8 hour (AID 1224873); further: nearly all actives have a fitted effect of over 55% in size
Procedure, shortened: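 Real-time viability: cells seeded at 600 per well together with NanoLuc and cell-permeant prosubstrate, compounds added after 5 h incubation. Luminescence tracked at 0, 8, 16, 24, 32 and 40 h of exposure.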

[3] = qHTS RealTime-Glo MT Cell Viability Assay in HEK293 cells - 40 hour (AID 1224874); conditions: RealTime-Glo luminescence; max response: stronger effect = lower value; further: nearly all actives have a fitted effect of over 50% in size; further: potency means the concentration at half of the fitted maximal effect
Procedure, shortened: (§1)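 Nonlytic bioluminescent viability monitoring. HEK293 at 600 cells/well with reagent; 5 h settle; compound transfer by pintool; plates held at 37 C and read at set time points.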

[4] = A CellTox Green Cytotoxicity Assay to monitor cytotoxicity in HEK293 cells - 24 hour (AID 1224875); further: series mostly up to about 77 µM; nearly all actives have a fitted effect of over 45% in size
Procedure, shortened: (§2)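 Cytotoxicity was tracked continuously in HEK293 cells by a DNA-binding dye excluded from viable cells. Compounds were transferred in DMSO 5 h after seeding; fluorescence was recorded at intervals up to 40 h.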

[5] = A CellTox Green Cytotoxicity Assay to monitor cytotoxicity in HepG2 cells - 16 hour (AID 1224876); further: nearly all actives have a fitted effect of over 45% in size; further: potency means the concentration at half of the fitted maximal effect
Procedure, shortened: (§3)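 Real-time, homogeneous cytotoxicity readout: dead-cell DNA staining by CellTox Green in HepG2 monolayers, fluorescence measured at timed intervals up to 40 h of continuous compound exposure.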

[6] = qHTS RealTime-Glo MT Cell Viability Assay in HepG2 cells - 32 hour (AID 1224877); further: nearly all actives have a fitted effect of over 55% in size
Procedure, shortened: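 qHTS, HepG2, 600 cells/well, RealTime-Glo (NanoLuc + prosubstrate) added with cells; 5 h preincubation; DMSO compound addition; 37 C; luminescence at 0/8/16/24/32/40 h.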

[7] = A CellTox Green Cytotoxicity Assay to monitor cytotoxicity in HepG2 cells - 24 hour (AID 1224878); further: nearly all actives have a fitted effect of over 45% in size; further: potency means the concentration at half of the fitted maximal effect
Procedure, shortened: as §3

[8] = A CellTox Green Cytotoxicity Assay to monitor cytotoxicity in HepG2 cells - 40 hour (AID 1224879); further: nearly all actives have a fitted effect of over 40% in size; further: potency means the concentration at half of the fitted maximal effect
Procedure, shortened: as §3

[9] = qHTS RealTime-Glo MT Cell Viability Assay in HEK293 cells - 0 hour (AID 1224880); further: top concentration of the series differs between compounds; nearly all actives have a fitted effect of over 45% in size
Procedure, shortened: as §1

[10] = A CellTox Green Cytotoxicity Assay to monitor cytotoxicity in HEK293 cells - 32 hour (AID 1224881); further: nearly all actives have a fitted effect of over 40% in size; further: potency means the concentration at half of the fitted maximal effect
Procedure, shortened: as §2

Row | Compound | Potency [1] | outcome [2] | Potency [3] | max response [3] | Potency [4] | Potency [5] | outcome [6] | Potency [7] | Potency [8] | Potency [9] | Potency [10]
1 | CC(C)(C)CC(C)(C)c1ccc(O)c(-n2nc3ccccc3n2)c1 | 44.3 µM (active) and inactive | inactive | 49.7 µM (active) | -13.8% (inactive) and -3.1% (inactive) | inactive | inactive | inactive | inactive | inactive | inactive | inactive
2 | O=C(OCc1ccccc1)c1ccccc1 | inactive | inactive | – | -12% (inactive) and 0.176% (inactive) and 2.06% (inactive) | inactive | inactive | inactive | inactive | inactive | inactive | 43.8 µM (active) and inactive
3 | C[C@]12CC[C@@H]3c4ccc(O)cc4CC[C@H]3[C@@H]1CCC2=O | inactive | inactive | – | – | inactive | inactive | inactive | inactive | inactive | inactive | 49 µM (active) and inactive
4 | OC[C@@H](O)[C@@H](O)[C@H](O)[C@H](O)CO | inactive | inactive | – | 5.62% (inactive) and 0.187% (inactive) and 10.1% (inactive) | inactive | inactive | inactive | inactive | inactive | inactive | inactive
5 | CO[C@H]1C=CO[C@@]2(C)Oc3c(C)c(O)c4c(O)c(c(/C=N/N5CCN(C)CC5)c(O)c4c3C2=O)NC(=O)/C(C)=C\C=C[C@H](C)[C@H](O)[C@@H](C)[C@@H](O)[C@@H](C)[C@H](OC(C)=O)[C@@H]1C | 6.96 µM (active) and 2.21 µM (active) and 21.3 µM (active) | – | 22 µM (active) and 15.7 µM (active) | – | inactive | inactive | inactive | inactive | inactive | inactive | inactive
6 | CCCCC/C(C=O)=C\c1ccccc1 | inactive | inactive | – | -12% (inactive) and 4.41% (inactive) and 0.735% (inactive) | inactive | inactive | inactive | inactive | inactive | inactive | inactive
7 | CN(C)Cc1cc(CN(C)C)c(O)c(CN(C)C)c1 | inactive | inactive | – | -0.259% (inactive) and 3.23% (inactive) | inactive | inactive | inactive | inactive | inactive | inactive | inactive
8 | CC(C)CC(C)CC(O)CC(C)C (centres undefined) | inactive | inactive | – | -0.631% (inactive) and 5.18% (inactive) | inactive | inactive | inactive | inactive | inactive | inactive | inactive
9 | C=CC(=O)NC(C)(C)CS(=O)(=O)O | inactive | inactive | – | -2.52% (inactive) and 4.35% (inactive) and 4.55% (inactive) | – | inactive and 24.5 µM (active) | inactive | inactive and 24.5 µM (active) | inactive and 43.6 µM (active) | inactive | inactive and 43.6 µM (active)
10 | C=CCOC(=O)CC(C)C | inactive | inactive | – | 4.01% (inactive) and 4.38% (inactive) | inactive | inactive | inactive | inactive | inactive | inactive | inactive
11 | COC1=CC(=O)C[C@@H](C)[C@]12Oc1c(Cl)c(OC)cc(OC)c1C2=O | inactive | inactive | – | -25.7% (inactive) | inactive | inactive | inactive | 38.6 µM (active) and inactive | 24.3 µM (active) and 21.9 µM (active) and 26.8 µM (active) | inactive | inactive
12 | C=C(C)OC(C)=O | inactive | inactive | – | 5.33% (inactive) and 0.384% (inactive) | inactive | inactive | inactive | inactive | inactive | inactive | inactive
13 | CC(C)=CCC/C(C)=C/CO | inactive | inactive | – | 7.58% (inactive) and 13.8% (inactive) and -0.309% (inactive) | inactive | inactive | inactive | inactive | inactive | inactive | inactive
14 | NC(N)=NC(N)=NCCc1ccccc1 | inactive | inactive | 6.16 µM (active) | – | inactive | inactive | inactive | inactive | inactive | inactive | inactive
15 | Cc1cnc(NC(=O)C2=C(O)c3ccccc3S(=O)(=O)N2C)s1 | inactive | inactive | – | 6.82% (inactive) and -5.33% (inactive) and 4.88% (inactive) | inactive | inactive | inactive | inactive | inactive | inactive | inactive
16 | C[C@]12CC[C@@H]3c4ccc(O)cc4C[C@@H](CCCCCCCCCS(=O)CCCC(F)(F)C(F)(F)F)[C@H]3[C@@H]1CC[C@@H]2O (some centres undefined) | 43.6 µM (active) | – | 43.6 µM (active) | – | inactive | inactive | inactive | inactive | inactive | inactive | inactive

Row | Compound | Potency [1] | outcome [2] | Potency [3] | max response [3] | Potency [4] | Potency [5] | outcome [6] | Potency [7] | Potency [8] | Potency [9] | Potency [10]
17 | CCCCCCCCCCCCCCCCCC(=O)OCC(O)CO (centres undefined) | inactive | inactive | – | 10.4% (inactive) and 6.82% (inactive) and 1.48% (inactive) | inactive | inactive | inactive | inactive | inactive | inactive | inactive
18 | COc1cc(C=O)ccc1O | inactive | inactive | – | 0.342% (inactive) and 3.21% (inactive) and 2.85% (inactive) | inactive | inactive | inactive | inactive | inactive | inactive | inactive
19 | COc1ccc(O)cc1 | inactive | inactive | – | -25.5% (inactive) and -26.5% (inactive) and -24.7% (inactive) | inactive | inactive | inactive | inactive | inactive | inactive | inactive
20 | c1ccc2[nH]c(-c3cscn3)nc2c1 | – | inactive | – | -21.8% (inactive) | inactive | inactive | inactive | inactive | inactive | inactive | inactive
21 | COC(=O)c1ccc(O)cc1 | – | – | – | – | inactive | inactive | – | inactive | inactive | – | inactive
22 | Cc1cccc(Nc2cc(Cl)nc(SCC(=O)O)n2)c1C | inactive | inactive | – | -8.11% (inactive) and -6.81% (inactive) and -0.208% (inactive) | inactive | inactive | inactive | inactive | inactive | inactive | inactive
23 | CC(C)Cc1ccc(C(C)C(=O)O)cc1 (centres undefined) | inactive | inactive | – | 5.92% (inactive) and 7.46% (inactive) and 3.63% (inactive) | inactive | inactive | inactive | inactive | inactive | inactive | inactive
24 | CCCCCCCCOc1ccc(C(=O)c2ccccc2)c(O)c1 | inactive | inactive | – | -20.9% (inactive) and 7.71% (inactive) and 4.9% (inactive) | inactive | inactive | inactive | inactive | inactive | inactive | inactive
25 | CCCCNC(=O)NS(=O)(=O)c1ccc(N)cc1 | inactive | inactive | – | 3.02% (inactive) and 10% (inactive) | inactive | inactive | inactive | inactive | inactive | inactive | inactive
26 | CC1(C)O[C@@H]2[C@@H](CO[C@@]3(COS(N)(=O)=O)OC(C)(C)O[C@@H]23)O1 | inactive | inactive | – | -1.97% (inactive) | inactive | inactive | inactive | inactive | inactive | inactive | inactive
27 | Cc1ccc(O)c(-n2nc3ccccc3n2)c1 | inactive | inactive | – | -4.85% (inactive) and -18.6% (inactive) and -8.22% (inactive) | inactive | inactive | inactive | inactive | inactive | inactive | inactive
28 | CC(=O)CCC(C)C | inactive | inactive | – | -1.02% (inactive) and 1.57% (inactive) | – | inactive and 38.9 µM (active) | inactive | inactive and 38.9 µM (active) | inactive and 27.5 µM (active) | inactive | inactive and 34.7 µM (active)
29 | N[C@@H](Cc1c[nH]c2ccc(O)cc12)C(=O)O | inactive | inactive | – | 3.87% (inactive) and 1.98% (inactive) | inactive | inactive | inactive | inactive | inactive | inactive | inactive
30 | COc1ccccc1O | inactive | inactive | – | 18.7% (inactive) and 1.57% (inactive) and 2.8% (inactive) | inactive | inactive | inactive | inactive | inactive | inactive | inactive
31 | Nc1ccc(N=Nc2ccccc2)c(N)n1 | – | inactive | 24.7 µM (active) and 24.5 µM (active) | – | inactive | inactive | inactive | 34.9 µM (active) and 17.4 µM (active) | 34.9 µM (active) and 17.4 µM (active) and 26.8 µM (active) | inactive | inactive

Source: PubChem BioAssay (Tox21)
